Assay results from PubChem BioAssay (Tox21).
Several values for one entry are separate records, joined by “and”; a condition that tells them apart may be missing. Equal values may be shown once. Records with an inconclusive call do not appear. Entries that show only a call come without a potency. Where a structure was tested more than once in an assay, its records may differ in their call. Activity calls are given as the source filed them. Unless noted, calls follow the shape of the dose curve; as a rule, active = well fitted curve in the direction sought with a large enough effect in the repeat runs; inconclusive = weak or mixed curves; inactive = no such curve, though single readings can be large; an effect the other way counts as inactive or inconclusive.

How the values were obtained:
[1] = Human pregnane X receptor (PXR) small molecule agonists, qHTS cell viability counter screen (AID 1346977); also: nearly all actives have a fitted effect of over 50% in size; also: potency is read from the fitted curve at half-maximal effect
In short: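 In each well, the PXR reporter HepG2 line was checked for viability: CellTiter-Fluor reagent added 23hr post-dosing, fluorescence read after 1hr incubation at 37C.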

[2] = Caspase-3/7 induction in HepG2 cells by small molecules, qHTS assay (AID 1346978); also: nearly all actives have a fitted effect of over 15% in size; also: potency is read from the fitted curve at half-maximal effect
In short: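 Caspase-3/7 induction was measured by Caspase-Glo 3/7 luminescence (30 min, room temperature) after a 17 hr compound exposure of wild-type HepG2 cells seeded at 2,000 per well and pre-incubated 5 hr.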

[3] = Caspase-3/7 induction in CHO-K1 cells by small molecules, qHTS cell viability counter screen (AID 1346979); also: nearly all actives have a fitted effect of over 35% in size; also: potency is read from the fitted curve at half-maximal effect
In short: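 Following a 5hr settling period, CHO-K1 cells at 1,500 per well received DMSO-dissolved compounds. Cell viability was quantified 16hr later by CellTiter-Fluor fluorescence, measured after 1hr with reagent at 37C.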

[4] = Caspase-3/7 induction in CHO-K1 cells by small molecules, qHTS assay (AID 1346980); also: nearly all actives have a fitted effect of over 15% in size
In short: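 Luminescent Caspase-Glo 3/7 read (30min, room temperature) quantified apoptosis induction. Cells were wild-type CHO-K1, treated with compound for 17hr at 37 C and 5% CO2.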

[5] = Caspase-3/7 induction in HepG2 cells by small molecules, qHTS cell viability counter screen (AID 1346981); also: nearly all actives have a fitted effect of over 30% in size; also: potency is read from the fitted curve at half-maximal effect
In short: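 Fluorescence read-out of live-cell protease activity (CellTiter-Fluor) after 1 hr with reagent. This was measured in the same wells as the caspase-3/7 luminescence, on HepG2 cells exposed to DMSO-dissolved compounds for 16 hr at 37 C.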

[6] = target: Nuclear receptor subfamily 1 group I member 2 (Homo sapiens) (UniProt O75469); assay: Human pregnane X receptor (PXR) small molecule agonists, qHTS assay (AID 1346982); also: nearly all actives have a fitted effect of over 35% in size; also: potency is read from the fitted curve at half-maximal effect
Nuclear receptor subfamily 1 group I member 2 (Homo sapiens), sequence (O75469 whole entry, looked up): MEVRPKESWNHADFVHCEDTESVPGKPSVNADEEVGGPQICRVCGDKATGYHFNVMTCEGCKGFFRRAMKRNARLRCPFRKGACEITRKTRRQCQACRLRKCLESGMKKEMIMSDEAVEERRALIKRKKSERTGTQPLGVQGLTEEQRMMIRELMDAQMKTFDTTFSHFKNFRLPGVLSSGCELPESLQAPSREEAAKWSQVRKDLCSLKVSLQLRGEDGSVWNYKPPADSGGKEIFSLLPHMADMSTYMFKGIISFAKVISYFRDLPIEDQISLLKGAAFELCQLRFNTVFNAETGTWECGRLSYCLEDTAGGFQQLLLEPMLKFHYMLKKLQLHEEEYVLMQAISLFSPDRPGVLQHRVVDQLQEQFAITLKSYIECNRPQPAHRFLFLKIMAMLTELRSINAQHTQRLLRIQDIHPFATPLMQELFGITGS
In short: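 HepG2 PXR-Luc reporter line, 5% charcoal-stripped FBS; 5 hr pre-incubation, compound (DMSO) 24 hr at 37 C/5% CO2; ONE-Glo 30 min RT; luminescence read-out.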

[7] = target: Acetylcholinesterase (Homo sapiens) (UniProt P22303); assay: Acetylcholinesterase (AChE) small molecule antagonists: colormetric cell-based qHTS assay (AID 1347395; calls by dose curve; also: nearly all actives have a fitted effect of over 30% in size; also: potency is read from the fitted curve at half-maximal effect)
Acetylcholinesterase (Homo sapiens), sequence (P22303 whole entry, looked up): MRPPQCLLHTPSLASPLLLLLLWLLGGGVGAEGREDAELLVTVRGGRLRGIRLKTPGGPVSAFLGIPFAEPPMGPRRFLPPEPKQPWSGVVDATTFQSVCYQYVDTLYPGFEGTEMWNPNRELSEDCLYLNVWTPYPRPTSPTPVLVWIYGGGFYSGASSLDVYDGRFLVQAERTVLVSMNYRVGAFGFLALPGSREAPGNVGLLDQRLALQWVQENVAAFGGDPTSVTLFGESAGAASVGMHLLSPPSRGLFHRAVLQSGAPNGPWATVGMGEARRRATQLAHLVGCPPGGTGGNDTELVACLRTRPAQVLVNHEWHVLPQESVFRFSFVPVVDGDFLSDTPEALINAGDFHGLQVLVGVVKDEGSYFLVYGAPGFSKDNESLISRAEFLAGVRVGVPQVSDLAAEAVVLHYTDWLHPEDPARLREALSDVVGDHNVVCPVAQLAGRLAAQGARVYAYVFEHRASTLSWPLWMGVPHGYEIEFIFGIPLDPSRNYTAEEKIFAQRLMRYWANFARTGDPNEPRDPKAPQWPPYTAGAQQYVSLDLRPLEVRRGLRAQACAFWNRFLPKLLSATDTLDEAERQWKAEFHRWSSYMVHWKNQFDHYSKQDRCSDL
In short: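 After overnight attachment at 37 C, SH-SY5Y cells get 30 min compound exposure; detection cocktail (acetylthiocholine, DTNB) then incubates 90 min at 37 C, and absorbance reflects AChE-generated thiocholine.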

[8] = target: Acetylcholinesterase (Homo sapiens) (UniProt P22303); assay: Acetylcholinesterase (AChE) small molecule antagonists: enzyme-based qHTS assay (AID 1347397; calls by dose curve; also: nearly all actives have a fitted effect of over 55% in size; also: potency is read from the fitted curve at half-maximal effect); conditions: Potency: AChE enzyme activity inhibition
In short: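 Colorimetric DTNB readout of acetylthiocholine hydrolysis, 10 min at room temperature, after 30 min room-temperature exposure of 50 mU/mL recombinant human enzyme to compound; DMSO vehicle control.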

[9] = target: Acetylcholinesterase (Homo sapiens) (UniProt P22303); assay: Acetylcholinesterase (AChE) small molecule antagonists: fluorescence cell-based qHTS assay (AID 1347398; calls by dose curve; also: nearly all actives have a fitted effect of over 50% in size; also: potency is read from the fitted curve at half-maximal effect); conditions: Potency: AChE activity
In short: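 Cellular AChE activity read as thiocholine from acetylthiocholine hydrolysis, detected by Thiolite Green fluorescence at 490/520 nm after 40 min at room temperature. Compounds were pre-incubated 30 min at 37 C on adherent SH-SY5Y cells.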

[10] = target: Acetylcholinesterase (Homo sapiens) (UniProt P22303); assay: Acetylcholinesterase (AChE) small molecule antagonists: enzyme-based qHTS assay with human liver microsomes (AID 1347399; calls by dose curve; also: nearly all actives have a fitted effect of over 60% in size); conditions: Potency: qHTS inhibition
In short: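 Recombinant human AChE (50 mU/mL in the enzyme mix) and human liver microsomes (0.25 mg/mL final) were preincubated with compound and NADPH (0.25 mg/mL final) for 30 min at 37 C. Acetylthiocholine/DTNB was then added; thiocholine was read colorimetrically after 10 min at room temperature.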

[11] = target: Cytochrome P450 2D6 (Homo sapiens) (UniProt P10635); assay: Cytochrome P450 Family 2 Subfamily D Member 6 (CYP2D6) small molecule antagonists: luciferase reporter qHTS assay (AID 1671196); also: nearly all actives have a fitted effect of over 50% in size; also: potency is read from the fitted curve at half-maximal effect
Cytochrome P450 2D6 (Homo sapiens), sequence (P10635 whole entry, looked up): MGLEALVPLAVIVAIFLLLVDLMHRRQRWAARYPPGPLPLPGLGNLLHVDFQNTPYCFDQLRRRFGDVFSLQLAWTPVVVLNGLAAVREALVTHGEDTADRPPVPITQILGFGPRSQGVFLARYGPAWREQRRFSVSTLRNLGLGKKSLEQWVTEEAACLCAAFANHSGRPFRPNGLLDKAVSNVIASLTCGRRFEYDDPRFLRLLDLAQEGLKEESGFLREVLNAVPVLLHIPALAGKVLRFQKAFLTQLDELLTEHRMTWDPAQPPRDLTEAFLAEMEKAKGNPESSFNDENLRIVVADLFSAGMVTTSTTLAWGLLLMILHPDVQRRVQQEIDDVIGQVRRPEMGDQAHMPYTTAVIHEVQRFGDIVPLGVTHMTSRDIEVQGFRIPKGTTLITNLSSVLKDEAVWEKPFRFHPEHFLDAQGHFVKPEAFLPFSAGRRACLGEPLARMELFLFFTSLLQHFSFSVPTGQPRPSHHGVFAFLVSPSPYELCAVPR
In short: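 Luminogenic proluciferin substrate, CYP2D6 enzyme; 10 min RT preincubation with compound, NADPH regeneration system added, 1 h RT. Stop/detection reagent, 20 min RT, luminescence read (RLU). Signal proportional to CYP activity.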

[12] = target: Cytochrome P450 2C19 (Homo sapiens) (UniProt P33261); assay: Cytochrome P450 Family 2 Subfamily C Member 19 (CYP2C19) small molecule antagonists: luciferase reporter qHTS assay (AID 1671197); also: nearly all actives have a fitted effect of over 65% in size; also: potency is read from the fitted curve at half-maximal effect
Cytochrome P450 2C19 (Homo sapiens), sequence (P33261 whole entry, looked up): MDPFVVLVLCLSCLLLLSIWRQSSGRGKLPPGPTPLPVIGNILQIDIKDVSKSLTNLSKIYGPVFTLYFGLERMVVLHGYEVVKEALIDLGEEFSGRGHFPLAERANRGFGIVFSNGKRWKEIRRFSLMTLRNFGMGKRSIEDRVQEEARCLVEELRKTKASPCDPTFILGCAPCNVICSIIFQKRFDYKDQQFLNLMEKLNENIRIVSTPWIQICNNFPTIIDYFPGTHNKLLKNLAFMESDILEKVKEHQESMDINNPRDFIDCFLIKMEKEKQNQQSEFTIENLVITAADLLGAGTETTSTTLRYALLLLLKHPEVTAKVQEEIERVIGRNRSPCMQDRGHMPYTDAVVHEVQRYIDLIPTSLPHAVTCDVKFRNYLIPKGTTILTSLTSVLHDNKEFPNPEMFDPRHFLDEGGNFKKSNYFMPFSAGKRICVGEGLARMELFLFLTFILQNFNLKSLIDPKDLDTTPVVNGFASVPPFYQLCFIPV
In short: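 Light output is proportional to CYP2C19 activity: proluciferin substrate is converted to luciferin, then detected by a luciferin detection reagent that also stops the 1 h, 37C NADPH-driven reaction. Ketoconazole serves as positive control.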

[13] = target: Cytochrome P450 2C9 (Homo sapiens) (UniProt P11712); assay: Cytochrome P450 Family 2 Subfamily C Member 9 (CYP2C9) small molecule antagonists: luciferase reporter qHTS assay (AID 1671198); also: nearly all actives have a fitted effect of over 50% in size; also: potency is read from the fitted curve at half-maximal effect
Cytochrome P450 2C9 (Homo sapiens), sequence (P11712 whole entry, looked up): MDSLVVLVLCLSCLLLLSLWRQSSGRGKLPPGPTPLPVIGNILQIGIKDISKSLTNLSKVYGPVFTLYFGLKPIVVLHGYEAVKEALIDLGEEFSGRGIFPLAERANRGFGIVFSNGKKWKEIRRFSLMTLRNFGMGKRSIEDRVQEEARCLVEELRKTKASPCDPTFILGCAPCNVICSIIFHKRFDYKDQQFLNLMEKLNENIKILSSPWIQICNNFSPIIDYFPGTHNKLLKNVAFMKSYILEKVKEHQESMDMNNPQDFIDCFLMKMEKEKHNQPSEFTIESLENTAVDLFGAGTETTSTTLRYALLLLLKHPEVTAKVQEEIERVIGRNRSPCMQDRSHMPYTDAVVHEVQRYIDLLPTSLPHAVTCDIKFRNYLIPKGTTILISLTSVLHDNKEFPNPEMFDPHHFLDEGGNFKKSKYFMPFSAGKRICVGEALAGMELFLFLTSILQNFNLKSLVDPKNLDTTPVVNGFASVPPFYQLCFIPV
In short: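 Enzyme-substrate mix preincubated with compound 10 min at room temperature; reaction started with NADPH regeneration solution, 1 h 37C. Luminescent luciferin product read after 20 min detection reagent.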

[14] = target: Cytochrome P450 1A2 (Homo sapiens) (UniProt P05177); assay: Cytochrome P450 Family 1 Subfamily A Member 2 (CYP1A2) small molecule antagonists: luciferase reporter qHTS assay (AID 1671199); also: nearly all actives have a fitted effect of over 50% in size; also: potency is read from the fitted curve at half-maximal effect
Cytochrome P450 1A2 (Homo sapiens), sequence (P05177 whole entry, looked up): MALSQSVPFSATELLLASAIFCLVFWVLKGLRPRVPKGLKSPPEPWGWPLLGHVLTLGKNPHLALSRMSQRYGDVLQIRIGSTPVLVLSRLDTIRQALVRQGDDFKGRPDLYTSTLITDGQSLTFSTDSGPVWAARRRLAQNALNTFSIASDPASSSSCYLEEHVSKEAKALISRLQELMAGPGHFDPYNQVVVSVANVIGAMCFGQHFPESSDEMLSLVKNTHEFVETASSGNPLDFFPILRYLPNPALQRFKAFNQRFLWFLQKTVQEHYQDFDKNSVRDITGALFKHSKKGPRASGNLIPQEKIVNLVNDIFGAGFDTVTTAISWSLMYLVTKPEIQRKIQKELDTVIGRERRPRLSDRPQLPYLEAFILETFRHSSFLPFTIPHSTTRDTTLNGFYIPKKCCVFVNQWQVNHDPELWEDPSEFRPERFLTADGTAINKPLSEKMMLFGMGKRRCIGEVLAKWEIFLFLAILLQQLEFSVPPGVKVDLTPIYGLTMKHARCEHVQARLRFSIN
In short: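 Luminescence readout (relative luminescence units) after luciferin detection reagent, 20 min RT. Preceded by 1 h room-temperature CYP1A2 reaction with NADPH regeneration solution following 10 min compound preincubation with enzyme and proluciferin substrate. Furafylline positive control.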

[15] = target: Voltage-gated inwardly rectifying potassium channel KCNH2 (Homo sapiens) (UniProt Q12809); assay: Human Ether-a-go-go-Related Gene (hERG) channel small molecule antagonists: fluorescence cell-based qHTS assay (AID 1671200); also: nearly all actives have a fitted effect of over 50% in size; also: potency is read from the fitted curve at half-maximal effect
Voltage-gated inwardly rectifying potassium channel KCNH2 (Homo sapiens), sequence (Q12809 whole entry, looked up): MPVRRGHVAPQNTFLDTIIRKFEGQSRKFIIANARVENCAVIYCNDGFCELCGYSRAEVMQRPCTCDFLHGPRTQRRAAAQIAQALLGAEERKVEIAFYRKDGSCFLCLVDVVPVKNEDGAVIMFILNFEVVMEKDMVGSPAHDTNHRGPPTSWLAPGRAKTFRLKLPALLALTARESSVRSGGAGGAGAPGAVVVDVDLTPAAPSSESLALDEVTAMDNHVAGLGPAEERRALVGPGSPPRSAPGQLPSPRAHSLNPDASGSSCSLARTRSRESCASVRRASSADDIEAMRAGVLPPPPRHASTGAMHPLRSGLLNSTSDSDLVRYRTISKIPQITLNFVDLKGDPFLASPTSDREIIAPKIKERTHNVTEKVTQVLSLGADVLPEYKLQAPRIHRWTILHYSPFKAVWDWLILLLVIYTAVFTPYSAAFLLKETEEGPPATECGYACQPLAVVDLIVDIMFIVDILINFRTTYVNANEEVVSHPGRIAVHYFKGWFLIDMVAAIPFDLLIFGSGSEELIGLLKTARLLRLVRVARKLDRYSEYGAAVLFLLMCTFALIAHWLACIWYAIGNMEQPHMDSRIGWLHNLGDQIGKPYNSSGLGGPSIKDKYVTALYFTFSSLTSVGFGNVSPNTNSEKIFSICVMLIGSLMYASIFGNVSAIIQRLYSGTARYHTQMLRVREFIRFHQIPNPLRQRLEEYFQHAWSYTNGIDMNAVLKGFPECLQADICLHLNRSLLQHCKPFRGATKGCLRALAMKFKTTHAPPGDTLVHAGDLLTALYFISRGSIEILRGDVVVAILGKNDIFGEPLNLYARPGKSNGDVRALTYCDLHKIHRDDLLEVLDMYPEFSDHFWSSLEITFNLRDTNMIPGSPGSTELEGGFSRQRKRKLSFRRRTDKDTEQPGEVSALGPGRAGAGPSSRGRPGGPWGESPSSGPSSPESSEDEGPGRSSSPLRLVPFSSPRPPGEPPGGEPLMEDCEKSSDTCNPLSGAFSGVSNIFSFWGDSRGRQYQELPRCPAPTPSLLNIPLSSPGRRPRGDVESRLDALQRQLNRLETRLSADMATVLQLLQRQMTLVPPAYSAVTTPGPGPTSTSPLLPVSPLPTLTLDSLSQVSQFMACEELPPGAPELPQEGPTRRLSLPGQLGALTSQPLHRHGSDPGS
In short: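 In this thallium-flux screen, overnight-cultured U2OS cells bearing the channel are dye-loaded in darkness for an hour, rested 10 min at room temperature, and then monitored kinetically at 480/540 nm for two minutes post-stimulus.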

[16] = target: Cytochrome P450 3A4 (Homo sapiens) (UniProt P08684); assay: Cytochrome P450 Family 3 Subfamily A Member 4 (CYP3A4) small molecule antagonists: luciferase reporter qHTS assay (AID 1671201); also: nearly all actives have a fitted effect of over 50% in size; also: potency is read from the fitted curve at half-maximal effect
Cytochrome P450 3A4 (Homo sapiens), sequence (P08684 whole entry, looked up): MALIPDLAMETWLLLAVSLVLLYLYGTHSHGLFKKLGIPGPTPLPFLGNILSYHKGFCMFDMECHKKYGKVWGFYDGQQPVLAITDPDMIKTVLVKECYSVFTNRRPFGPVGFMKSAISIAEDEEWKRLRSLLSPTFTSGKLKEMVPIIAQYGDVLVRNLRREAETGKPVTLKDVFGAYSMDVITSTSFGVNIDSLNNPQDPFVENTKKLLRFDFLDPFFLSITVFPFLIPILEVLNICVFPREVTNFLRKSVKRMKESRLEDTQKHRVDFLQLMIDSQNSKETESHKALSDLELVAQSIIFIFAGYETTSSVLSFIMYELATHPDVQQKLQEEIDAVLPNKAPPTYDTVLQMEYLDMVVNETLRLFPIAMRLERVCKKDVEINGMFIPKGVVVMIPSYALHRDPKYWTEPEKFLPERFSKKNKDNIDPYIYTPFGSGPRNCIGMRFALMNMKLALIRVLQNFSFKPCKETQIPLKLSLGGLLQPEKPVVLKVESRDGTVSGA
In short: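 CYP3A4 activity was followed with a P450-Glo proluciferin substrate. Test compounds in DMSO were preincubated 10 min; NADPH regeneration then ran 1 h, and light output was read 20 min after detection reagent.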

SMILES	Potency [1]	Potency [2]	Potency [3]	Potency [4]	Potency [5]	Potency [6]	Potency [7]	Potency [8]	Potency [9]	Potency [10]	Potency [11]	Potency [12]	Potency [13]	Potency [14]	Potency [15]	Potency [16]
O=C(N[C@H]1N=C(c2ccccc2F)c2cccc3c2N(CC3)C1=O)c1cc2ccccc2[nH]1	inactive	inactive	inactive	inactive	inactive	18.8 µM (active)	inactive	inactive	inactive	inactive	inactive	inactive	7.76 µM (active)	inactive	7.56 µM (active)	inactive
Brc1cccc(-c2ccccc2)c1	inactive	inactive	inactive	inactive	inactive	24.5 µM (active)	inactive	inactive	inactive	inactive	–	inactive	–	12.7 µM (active)	inactive	inactive
CCCCCON=O	inactive	inactive	inactive	inactive	inactive	inactive	inactive	inactive	inactive	inactive	inactive	inactive	inactive	inactive	inactive	inactive
CCCCCCCCCCCCCCn1cc[n+](C)c1	12.2 µM (active) and 27 µM (active)	43.4 µM (active) and inactive	4.34 µM (active) and 8.54 µM (active) and 61.1 µM (active)	inactive	61.3 µM (active) and 67.8 µM (active) and 54.4 µM (active)	3.86 µM (active) and 4.28 µM (active) and 21.7 µM (active)	63.4 µM (active) and 70.2 µM (active) and inactive	50.4 µM (active) and 70.2 µM (active) and inactive	20.1 µM (active) and 31.4 µM (active) and inactive	inactive	1.13 µM (active) and 1.25 µM (active)	40 µM (active) and 78.8 µM (active)	11.3 µM (active)	40 µM (active) and 62.6 µM (active)	3.9 µM (active) and 6.84 µM (active) and inactive	40 µM (active)
ClC1(Cl)C2(Cl)C3(Cl)C4(Cl)C(Cl)(Cl)C5(Cl)C3(Cl)C1(Cl)C5(Cl)C24Cl (configuration not stated)	inactive	inactive	inactive	inactive	inactive	inactive	inactive	inactive	inactive	inactive	inactive	inactive	–	inactive	inactive	inactive
O=NN(CCO)CCO	inactive	inactive	inactive	inactive	inactive	inactive	inactive	inactive	inactive	inactive	inactive	78.4 µM (active)	–	inactive	inactive	inactive
COC(=O)C(C)N(C(=O)c1ccco1)c1c(C)cccc1C (configuration not stated)	inactive	inactive	inactive	inactive	inactive	10.9 µM (active)	inactive	inactive	inactive	inactive	inactive	11.2 µM (active)	31.7 µM (active)	–	inactive	inactive
